{"source": "the antibiotic and cytotoxicity screens of Wong et al. (2023)", "note": "About 1,500 (3.8%) of roughly 39,000 compounds were called active. Only a selection was taken, and actives are over-represented in it overall."}
{"system": "HSkMC (human skeletal muscle cells)", "test": "cytotoxicity call (relative viability < 0.9)", "details": "10 µM"}
{"molecule": "C[C@@H]1CN([C@@H](C)CO)C(=O)Cc2cc(NC(=O)Nc3ccc(C(F)(F)F)cc3)ccc2O[C@H]1CN(C)Cc1ccccc1", "cytotoxicity call": "inactive"}
{"molecule": "COc1ccc(NC(=O)Nc2cccc3c2O[C@H](CN(C)Cc2ccc(-c4ccccc4)cc2)[C@@H](C)CN([C@H](C)CO)C3=O)cc1", "cytotoxicity call": "inactive"}
{"molecule": "COc1ccc(CN(C)C[C@@H]2Oc3c(NC(=O)Nc4ccc(C(F)(F)F)cc4)cccc3C(=O)N([C@@H](C)CO)C[C@H]2C)cc1", "cytotoxicity call": "active"}
{"molecule": "CC(C)NC(=O)N(C)C[C@@H]1Oc2ccc(NC(=O)CCCN(C)C)cc2CC(=O)N([C@H](C)CO)C[C@@H]1C", "cytotoxicity call": "inactive"}
{"molecule": "C[C@@H]1CCCCO[C@H](CN(C)S(=O)(=O)c2cccs2)[C@H](C)CN([C@@H](C)CO)C(=O)c2cc(NC(=O)Cc3ccccc3)ccc2O1", "cytotoxicity call": "inactive"}
{"molecule": "C[C@H](NC(=O)c1c(N)nn2cccnc12)c1cc2cccc(C#Cc3cnn(C)c3)c2c(=O)n1-c1ccccc1", "cytotoxicity call": "active"}
{"molecule": "Cc1noc(C)c1NC(=O)N(C)C[C@@H]1Oc2ccc(NS(=O)(=O)c3cccs3)cc2CC(=O)N([C@@H](C)CO)C[C@H]1C", "cytotoxicity call": "inactive"}
{"molecule": "COc1ccc(NC(=O)N(C)C[C@H]2OCCCC[C@@H](C)Oc3ccc(NC(=O)C4CCCCC4)cc3C(=O)N([C@@H](C)CO)C[C@H]2C)cc1", "cytotoxicity call": "inactive"}
{"molecule": "C[C@@H]1CN([C@@H](C)CO)C(=O)c2cccc(NC(=O)c3nc4ccccc4s3)c2O[C@H]1CN(C)Cc1ccc(C(F)(F)F)cc1", "cytotoxicity call": "inactive"}
{"molecule": "C[C@@H]1CC=CC[C@@H](c2cccc(Cl)c2)NC(=O)[C@@H](Cc2ccccc2)N(C)C(=O)c2ccccc2O1", "cytotoxicity call": "inactive"}
{"molecule": "C[C@@H]1CN([C@H](C)CO)C(=O)c2cc(C#C[C@@H](C)O)cnc2O[C@@H]1CN(C)C(=O)Nc1ccc(C(F)(F)F)cc1", "cytotoxicity call": "inactive"}
{"molecule": "COc1cnc(SC)n(C)c1=O", "cytotoxicity call": "inactive"}
{"molecule": "C[C@H]1CN([C@@H](C)CO)C(=O)c2cc(NC(=O)Nc3ccc4c(c3)OCO4)ccc2O[C@@H]1CN(C)C(=O)Nc1ccc(C(F)(F)F)cc1", "cytotoxicity call": "inactive"}
{"molecule": "C[C@@H]1CN([C@@H](C)CO)C(=O)Cc2cc(NS(=O)(=O)c3ccc(Cl)cc3)ccc2O[C@@H]1CN(C)Cc1ccc(Oc2ccccc2)cc1", "cytotoxicity call": "active"}
{"molecule": "C[C@H](CO)N1C[C@H](C)[C@@H](CN(C)Cc2ccc(C(F)(F)F)cc2)Oc2ccc(NC(=O)Nc3ccc(C(F)(F)F)cc3)cc2C1=O", "cytotoxicity call": "inactive"}
{"molecule": "C[C@@H]1CN([C@H](C)CO)S(=O)(=O)c2ccc(C3=CCCC3)cc2O[C@H]1CN(C)C(=O)c1cnccn1", "cytotoxicity call": "inactive"}
{"molecule": "O=c1[nH]cc(F)c(=O)[nH]1", "cytotoxicity call": "inactive"}
{"molecule": "Nc1ccc(CCNc2ncnc3c2ncn3[C@@H]2O[C@H](CO)[C@@H](O)[C@H]2O)cc1", "cytotoxicity call": "inactive"}
{"molecule": "COc1ccc(CN(C)C[C@@H]2OCCCC[C@@H](C)Oc3ccc(NC(=O)Nc4ccc(F)cc4)cc3C(=O)N([C@@H](C)CO)C[C@H]2C)cc1", "cytotoxicity call": "inactive"}
{"molecule": "Cc1cc(C)c(-c2ccc(NC(=O)[C@H](Cc3ccc(C(=O)NCCS(=O)(=O)O)cc3)c3ccc(-c4ccc(C(C)(C)C)cc4)cc3)cc2)c(C)c1", "cytotoxicity call": "active"}
{"molecule": "C[C@@H]1CN([C@H](C)CO)C(=O)Cc2cc(NS(=O)(=O)c3ccc(Cl)cc3)ccc2O[C@H]1CN(C)Cc1ccc(-c2ccccc2)cc1", "cytotoxicity call": "active"}
{"molecule": "C[C@@H]1CN([C@H](C)CO)C(=O)Cc2cc(NC(=O)Cc3ccccc3)ccc2O[C@H]1CN(C)S(=O)(=O)c1cccs1", "cytotoxicity call": "inactive"}
{"molecule": "C[C@H]1CN([C@@H](C)CO)C(=O)Cc2cc(NC(=O)CCCCCC(=O)Nc3ccccc3N)ccc2O[C@@H]1CN(C)Cc1ccc(Oc2ccccc2)cc1", "cytotoxicity call": "inactive"}
{"molecule": "C[C@H]1CN([C@@H](C)CO)C(=O)c2cccc(NS(C)(=O)=O)c2O[C@@H]1CN(C)S(=O)(=O)c1ccccc1", "cytotoxicity call": "inactive"}
{"molecule": "C[C@H](CO)N1C[C@H](C)[C@H](CN(C)C(=O)Nc2ccccc2)Oc2ncc(-c3cccc(C(F)(F)F)c3)cc2C1=O", "cytotoxicity call": "inactive"}
{"molecule": "C[C@H]1CN([C@@H](C)CO)C(=O)Cc2cc(NS(=O)(=O)c3cn(C)cn3)ccc2O[C@H]1CN(C)Cc1ccccc1", "cytotoxicity call": "inactive"}
{"molecule": "COc1ccc(CN(C)C[C@H]2OCCCC[C@H](C)Oc3ccc(NC(=O)Nc4cccc5ccccc45)cc3C(=O)N([C@H](C)CO)C[C@H]2C)cc1", "cytotoxicity call": "active"}
{"molecule": "Clc1ccc(-c2cccs2)nn1", "cytotoxicity call": "inactive"}
{"molecule": "CCNC(=S)N1CCOCC1", "cytotoxicity call": "inactive"}
{"molecule": "O=C(O)CCNC(=O)c1cccc([N+](=O)[O-])c1", "cytotoxicity call": "inactive"}
{"molecule": "C[C@@H]1CCCCO[C@@H](CN(C)C(=O)c2ccccc2)[C@H](C)CN([C@H](C)CO)C(=O)c2cc(NC(=O)Nc3ccc(C(F)(F)F)cc3)ccc2O1", "cytotoxicity call": "inactive"}
{"molecule": "C[C@@H]1CN([C@@H](C)CO)C(=O)Cc2cc(NS(=O)(=O)c3ccc(F)cc3)ccc2O[C@@H]1CN(C)Cc1ccc(-c2ccccc2)cc1", "cytotoxicity call": "active"}
{"molecule": "COc1ccc(S(=O)(=O)N(C)C[C@H]2OCCCC[C@@H](C)Oc3ccc(NC(=O)CCC(F)(F)F)cc3C(=O)N([C@@H](C)CO)C[C@@H]2C)cc1", "cytotoxicity call": "inactive"}
{"molecule": "C[C@@H]1CCCCO[C@H](CN(C)C(=O)Nc2ccc(F)cc2)[C@H](C)CN([C@@H](C)CO)C(=O)c2cc(NS(=O)(=O)c3ccccc3)ccc2O1", "cytotoxicity call": "inactive"}
{"molecule": "C[C@H](CO)N1C[C@H](C)[C@H](CN(C)S(=O)(=O)c2ccccc2)Oc2ccc(NS(=O)(=O)c3ccccc3)cc2CC1=O", "cytotoxicity call": "inactive"}
{"molecule": "C[C@@H]1CCCCO[C@@H](CN(C)C(=O)Nc2cccc3ccccc23)[C@@H](C)CN([C@@H](C)CO)C(=O)c2cc(NS(=O)(=O)c3ccc(Cl)cc3)ccc2O1", "cytotoxicity call": "inactive"}
{"molecule": "Cc1noc(C)c1S(=O)(=O)N(C)C[C@H]1Oc2ccc(NC(=O)Nc3ccc4c(c3)OCO4)cc2CC(=O)N([C@H](C)CO)C[C@@H]1C", "cytotoxicity call": "inactive"}
{"molecule": "C[C@H](CO)N1C[C@H](C)[C@@H](CN(C)C(=O)Nc2cccc3ccccc23)Oc2c(NC(=O)Nc3ccccc3)cccc2C1=O", "cytotoxicity call": "inactive"}
{"molecule": "C[C@@H]1CN([C@H](C)CO)C(=O)c2cc(NS(C)(=O)=O)ccc2O[C@@H]1CN(C)C(=O)NC1CCCCC1", "cytotoxicity call": "inactive"}
{"molecule": "C[C@@H]1CCCCO[C@H](CN(C)Cc2ccc(C(F)(F)F)cc2)[C@H](C)CN([C@@H](C)CO)C(=O)c2cc(NC(=O)CCC(F)(F)F)ccc2O1", "cytotoxicity call": "inactive"}
{"molecule": "O=C(CCCCC(=O)N/N=C/[C@H](O)[C@@H](O)[C@@H](O)[C@H](O)C(=O)O)NO", "cytotoxicity call": "inactive"}
{"molecule": "COc1ccc(NC(=O)Nc2ccc3c(c2)C(=O)N([C@H](C)CO)C[C@H](C)[C@H](CN(C)S(=O)(=O)c2cccs2)OCCCC[C@H](C)O3)cc1", "cytotoxicity call": "inactive"}
{"molecule": "CCC(C)C(N)C(=O)O", "note": "(configuration not stated)", "cytotoxicity call": "inactive"}
{"molecule": "CC(C)c1c(O)ccc2c1CCC1C(C)(C)CCCC21C", "note": "(configuration not stated)", "cytotoxicity call": "inactive"}
{"molecule": "COc1cccc(NC(=O)N(C)C[C@@H]2Oc3cc(C#Cc4ccncc4)ccc3S(=O)(=O)N([C@H](C)CO)C[C@@H]2C)c1", "cytotoxicity call": "inactive"}
{"molecule": "O=C(N[C@@H]1CC=CC[C@H](CC(=O)N(CCO)Cc2ccccc2)C(=O)N[C@@H](Cc2ccccc2)COC1=O)OCC1c2ccccc2-c2ccccc21", "cytotoxicity call": "inactive"}
{"molecule": "C[C@@H]1CN([C@@H](C)CO)C(=O)Cc2cc(NC(=O)Nc3ccc(C(F)(F)F)cc3)ccc2O[C@@H]1CN(C)C(=O)Nc1cccc2ccccc12", "cytotoxicity call": "active"}
